From PubChem BioAssay AID624330 (Southern Research Specialized Biocontainment Screening …, 2012)
The campaign covered roughly 340,000 compounds. About 2,100 (0.62%) were called active.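 How the source made its calls: active means first-screen hits whose inhibition reached a set limit at any dose in the follow-up dose series; inconclusive means inhibition above the set first-screen limit but never retested; inactive means the rest.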 A selection follows. Measured potencies and affinities stand elsewhere.

biological target: Rac GTPase-activating protein 1 (Homo sapiens) (UniProt Q9H0H5); assay: MgcRacGAP GTPase-activating activity inhibitors, confirmation, biochemical, ADP Hunter fluorescence, primary and confirmatory (AID 624330); settings: MgcRacGAP-stimulated Rac1 GTP hydrolysis, at 30 µM, stronger effect = higher value, GST-tagged Rac1 F28L mutant substrate;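 further: fluorescence reports GDP produced by GAP-driven GTP hydrolysis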
Sequence (Q9H0H5 whole entry, looked up): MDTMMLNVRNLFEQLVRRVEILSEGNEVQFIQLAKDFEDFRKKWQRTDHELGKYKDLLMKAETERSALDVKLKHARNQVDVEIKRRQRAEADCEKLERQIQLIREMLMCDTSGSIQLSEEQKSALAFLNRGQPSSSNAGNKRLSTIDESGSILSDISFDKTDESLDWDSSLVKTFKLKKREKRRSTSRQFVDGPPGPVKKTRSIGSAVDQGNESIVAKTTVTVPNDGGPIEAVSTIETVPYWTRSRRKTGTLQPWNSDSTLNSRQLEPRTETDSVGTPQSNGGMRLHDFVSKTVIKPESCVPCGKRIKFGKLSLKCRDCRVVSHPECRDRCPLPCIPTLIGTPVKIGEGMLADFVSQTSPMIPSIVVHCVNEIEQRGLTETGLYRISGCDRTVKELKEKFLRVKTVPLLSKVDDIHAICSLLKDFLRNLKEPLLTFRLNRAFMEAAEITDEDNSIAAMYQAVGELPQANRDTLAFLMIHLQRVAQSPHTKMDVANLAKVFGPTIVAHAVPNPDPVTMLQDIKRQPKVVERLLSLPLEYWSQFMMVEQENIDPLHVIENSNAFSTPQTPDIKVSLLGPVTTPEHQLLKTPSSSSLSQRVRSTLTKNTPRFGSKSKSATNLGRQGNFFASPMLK

inhibition, inactive:
O=S(=O)(Cc1ccccc1)N1CCN(Cc2ccc3c(c2)OCO3)CC1 4.33%
Cc1cccc(NC(=O)C2C3C=CC(C4CC34)C2C(=O)O)c1 (stereo unspecified) 10%
Cc1nc2ncnn2c(C)c1Cc1cccc(C(F)(F)F)c1 5.74%
CC1Cc2ccccc2N1C(=O)CNc1ccccc1N1CCCCC1 (stereo unspecified) -0.46%
CCCCNC(=O)N1c2ccccc2CC1C (stereo unspecified) 1.84%
Cc1cc(N2C(=O)C(O)=C(C(=O)c3cc4ccccc4o3)C2c2ccc(Cl)cc2)no1 (stereo unspecified) -5.51%
O=[N+]([O-])c1ccccc1NS(=O)(=O)c1ccccc1 0.32%
Cc1ccc2[nH]ccc(=O)c2c1 10.1%
O=c1cc[nH]c2c1ccc1c(=O)cc[nH]c12 10.4%
CC1CCC2(CC1)NC(=O)N(CC(=O)N1CC(C)CC(C)C1)C2=O (stereo unspecified) 3.96%
CCc1ccc2c(c1)C(c1ccc([N+](=O)[O-])cc1)=NNC(c1ccc(C)cc1)=N2 11%
Cc1ccc(/C=N/Nc2cccc(C(=O)O)c2)s1 27.8%
O=C(O)c1cc(N/N=C/c2ccncc2)ccc1Cl -1.57%
CSc1ccc(/C=N/Nc2ccc(Cl)c(C(=O)O)c2)cc1 5.85%
Cc1ccc(/C=N/Nc2ccc(F)cc2)s1 8.64%
CC1=NN(c2ccc(Cl)c(C(=O)O)c2)C(=O)C1 14.9%
CCOC(=O)c1ccc(N2N=C(C)/C(=C/C=C/c3ccco3)C2=O)cc1 3.99%
O=C1NN(c2ccc(F)cc2)C(=O)/C1=C\C=C\c1ccco1 8.7%
CC1=NN(c2ccc(C(=O)OC(C)C)cc2)C(=O)/C1=C\C=C\c1ccco1 3.71%
O=C(C1=C(O)C(=O)N(CCN2CCOCC2)C1c1cccc(Br)c1)c1cc2ccccc2o1 (stereo unspecified) 4.64%
C=CCC[C@@H](Cc1ccc(F)cc1)C(=O)OC[C@@H](Cc1c[nH]c2ccccc12)NC(=O)[C@@H](CC=C)CC(=O)N[C@H](CO)Cc1ccccc1 11.1%
CCN(CC)C1CCN(C(=O)c2cc(COc3cccc4cccnc34)on2)C1 (stereo unspecified) -5.07%
COC(=O)C(NC(C)=O)(Nc1ccc(C)cn1)C(F)(F)F (stereo unspecified) -9.84%
O=[N+]([O-])c1ccccc1CN1CCN(Cc2ccccn2)CC1 28.6%
COc1cc(CN2CCC(C(=O)NC(C)(C)C)CC2)ccc1OCc1ccccc1 29.2%
CCOC(=O)c1cc(CC)sc1NC(=O)Cc1ccsc1 14.6%
C#Cc1ccc(CN2CCN(CCc3ccccc3)C(CCO)C2)cc1 (stereo unspecified) 5.19%
Cc1c(C)c2ccc(OCC(=O)NC3CCN(Cc4ccccc4)CC3)cc2oc1=O 4.93%
C[C@@H]1CCCCO[C@H](CN(C)C(=O)Nc2ccc(F)cc2)[C@@H](C)CN([C@H](C)CO)C(=O)c2cc(NC(=O)c3ccccc3)ccc2O1 5.34%
Oc1ccc(N=Nc2ccc3ccccc3c2)cc1 18.5%
Nc1ccc(N=Nc2ccccc2)c(N)n1 8.49%
Nc1ccc(N=Nc2ccccc2Cl)c(N)n1 10.4%
O=C(O)c1ccccc1N=Nc1ccc(O)cc1 13.8%
O=C(Nc1cccc(-c2ccccc2)c1)N1CCN(C(=O)Nc2cccc(-c3ccccc3)c2)CC1 14.5%
Cc1cc(NC(=O)c2ccc(C)o2)no1 2.09%
CCOC(=O)N1CCC(N2Cc3cccc(C(=O)Nc4ccc(N(CC)CC)cc4C)c3C2=O)CC1 -10.8%
COC(=O)CNC(=O)c1nn(-c2cccc(OC)c2)c(=O)c2ccccc12 7.12%
CCOC(=O)C1CCN(Cc2coc3c(Cl)cc(Cl)cc3c2=O)CC1 14.9%
O=c1c(CN2CCN(c3cccc(Cl)c3)CC2)coc2c(Cl)cc(Cl)cc12 1.43%
CCOC(=O)c1cnc2c(cnn2C)c1NCCC(O)C(F)(F)F (stereo unspecified) 12.4%
COc1ccc(CCC(=O)NC2CCCc3ccccc32)cc1OC (stereo unspecified) 5.44%
COc1ccc(NC(=O)c2cc3n(n2)C(C(F)(F)F)CC(c2ccco2)N3)cc1 (stereo unspecified) 14.5%
CCOc1ccc(NC(=O)c2cc3n(n2)C(C(F)(F)F)CC(c2ccco2)N3)cc1 (stereo unspecified) 6.77%
CCN(C[C@H]1N[C@@](Cc2ccccc2)(C(=O)OC)[C@H]2C(=O)N(Cc3ccccc3)C(=O)[C@@H]12)C(=O)COc1ccccc1 2.94%
Cc1cc2[nH]c3ccccc3c2c(C)n1 5.1%
Cc1cc2c([nH]c3ccccc32)c(C)n1 17.6%
O=C(NCc1ccncc1)C(=O)Nc1ccc2c(c1)OCO2 3.26%
O=C(NCc1ccncc1)Nc1ccc2c(c1)OCO2 14.7%
Cc1cc(NCc2ccncc2)ccc1Br 22.5%
Cc1ccc(CNc2ccc3c(c2)OCO3)cc1 10.4%
COc1ccc(CN(C)C(=O)Cc2ccc(OC)c(S(=O)(=O)N3CCOCC3)c2)cc1 6.77%
O=C1CSC(c2cn(-c3ccccc3)nc2-c2cc3ccccc3oc2=O)N1Cc1cccnc1 (stereo unspecified) -1.18%
CCN(CC)CCCN(C(=O)c1ccccc1F)c1nc(-c2ccc(OC)cc2)cs1 13.2%
c1ccc(C2=NN(c3ccccc3)CC2)cc1 10.1%
CSc1nnc(-c2nnc(SC)n2-c2ccccc2)n1-c1ccccc1 5.06%
COC(=O)C1=C(C)NC(=O)NC1c1ccc(OCC(=O)N2CCCCC2)cc1 (stereo unspecified) 6.29%
CC1(C)OC(=O)C=C[C@]2(C)[C@H]3CC[C@@]4(C)[C@H](C(=O)O)OC(=O)[C@H]5O[C@]54[C@]3(C)C(=O)C[C@@H]12 10.6%
C[C@@H]1CN([C@H](C)CO)S(=O)(=O)c2ccc(C#Cc3ccccc3)cc2O[C@@H]1CN(C)C(=O)CN(C)C 10.8%
CCOc1ccc(/C=N/NC(=O)Cc2csc(Nc3cccc(C(F)(F)F)c3)n2)cc1 13.7%
Cc1ccc(/C=C/C(=O)Nc2ccncc2)o1 8.37%
Cc1ccc(/C=C/C(=O)Nc2ccc([N+](=O)[O-])cc2)o1 5.27%
O=C(O)C1C2C=CC3(CN(c4cccc(C(F)(F)F)c4)C(=O)C13)O2 (stereo unspecified) 2.13%
Cc1cc(C)cc(N(CC(=O)N2CCCC2)S(C)(=O)=O)c1 0.27%
COc1ccccc1C(CNC(=O)CNC(=O)c1ccccc1Cl)N1CCCC1 (stereo unspecified) 4.57%
CCOCCCNC(=O)/C(C#N)=C/c1ccc(Cl)c([N+](=O)[O-])c1 2.68%
CCOCCCNC(=O)/C(C#N)=C/c1ccc(C)o1 -11.1%
O=S(=O)(c1ccccc1)c1nc(Nc2cccc(O)c2)sc1Cl 8.03%
COc1ccccc1NC(=O)c1cc2ccccc2o1 10.9%
COc1ccc2[nH]c3c(c2c1)CNCC3 17.4%
O=C(CNCC1CCCCC1)Nc1ccc(OC(F)(F)F)cc1 19.5%
CCN1CCCC1CNC(=O)C(=O)Nc1ccc(OC)cc1 (stereo unspecified) 8.81%
O=C(CN(Cc1ccco1)C(=O)CNS(=O)(=O)c1ccc(F)cc1)NCc1ccco1 7.49%
COCc1cc(/C=N\NC(=O)c2ccc(Cl)cc2)ccc1OC 7.25%
Cc1ccc(Cn2nnc3c(=O)[nH]c(C4CCCN(C(=O)Nc5ccc(F)cc5)C4)nc32)cc1 (stereo unspecified) 2.33%
COc1ccc2[nH]c3c(Cl)ncnc3c2c1 2.77%
COc1ccc2[nH]c(C)cc(=O)c2c1 17.3%
COc1ccc2[nH]c3c(=S)nc[nH]c3c2c1 16.8%
Cc1c2ccncc2cc2c1[nH]c1ccccc12 8.32%
CC(C)C(=O)N(Cc1cc2ccccc2[nH]c1=O)C(C)(C)C 4.65%
Cc1ccc(S(=O)(=O)N2CCN(C(=O)COC(=O)CC(C)c3ccccc3)CC2)c(C)c1 (stereo unspecified) -1.45%
COc1ccccc1NC(=S)NCC1CCCO1 (stereo unspecified) 8.32%
Cc1cc(F)ccc1S(=O)(=O)N1CCCOC1CNC(=O)C(=O)NCC(C)C (stereo unspecified) 3.59%
O=C(CCC(=O)c1cccs1)NCc1ccncc1 8.09%
COc1ccccc1CNS(=O)(=O)CCNCc1ccco1 7.98%
Cc1ccc(NCCc2ccc(C)nc2)cc1 24.8%
Cc1ccc(CCNc2ccccc2C)cn1 6.7%
CCc1nnc(N/N=C/c2c(Cl)cccc2Cl)n1N 6.89%
CCc1nnc(N/N=C/c2ccccc2F)n1N -6.59%
Cc1ccc(/C=N/Nc2nncn2N)cc1 -7.75%
Cc1[nH]c2ccccc2c1/C=N/n1cnnc1 11.3%
Cc1[nH]c2ccccc2c1/C=N/NC(N)=S 15.4%
CCc1nnc(N/N=C/c2cc(C)c(C)cc2C)n1N 8.58%
Cc1ccc(CN(C)C(=O)CSc2nnc3n2CCCCC3)c(C)c1 -1.85%
CCC(C(=O)OC)n1cnc2c(nnn2-c2cccc(Cl)c2)c1=O (stereo unspecified) -2.79%
COc1ccc(N2CCN(C(=O)c3sc4ncn(CC(=O)N5CCCCC5)c(=O)c4c3C)CC2)cc1 22.1%
O=C(NC1CCSc2ccccc21)c1cc(S(=O)(=O)N2CCOCC2)ccc1Cl (stereo unspecified) 0.41%
